# From PMC3218832
# How the values were obtained:
# Test in all cases: protein binding microarray; high values mean tight binding
# Details in all cases: dsDNA, one strand shown
# [1] = molecular target: RELARELA (p65 homodimer) (Homo sapiens, UniProt Q04206 1-307)
# [2] = molecular target: p50p50 homodimer (Homo sapiens, UniProt P19838 7-356)
# [3] = molecular target: T1, p52p52 homodimer (Homo sapiens, UniProt Q00653 4-332)
# T1 sequence: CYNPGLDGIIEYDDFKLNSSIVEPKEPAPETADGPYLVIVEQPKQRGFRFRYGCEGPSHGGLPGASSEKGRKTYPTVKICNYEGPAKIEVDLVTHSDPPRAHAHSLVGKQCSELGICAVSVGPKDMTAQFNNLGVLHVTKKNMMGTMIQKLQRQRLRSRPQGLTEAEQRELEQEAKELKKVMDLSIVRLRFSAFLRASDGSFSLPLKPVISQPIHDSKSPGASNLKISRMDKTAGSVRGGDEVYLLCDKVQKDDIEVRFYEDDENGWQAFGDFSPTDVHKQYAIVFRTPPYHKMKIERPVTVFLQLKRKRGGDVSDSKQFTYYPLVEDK
# [4] = molecular target: RELA (p65) subunit of heterodimer;p50 subunit (Homo sapiens;Homo sapiens, UniProt Q04206;P19838 1-307;7-356)
# [5] = molecular target: RELA (p65) subunit of heterodimer;p52 subunit (Homo sapiens;Homo sapiens, UniProt Q04206;Q00653 1-307;4-332)
# [6] = molecular target: RELB subunit;p50 subunit (Homo sapiens;Homo sapiens, UniProt Q01201;P19838 120-401;7-356)
# [7] = molecular target: T2, RELB subunit;p52 subunit (Homo sapiens;Homo sapiens, UniProt Q01201;Q00653 120-401;4-332)
# T2 sequence 1: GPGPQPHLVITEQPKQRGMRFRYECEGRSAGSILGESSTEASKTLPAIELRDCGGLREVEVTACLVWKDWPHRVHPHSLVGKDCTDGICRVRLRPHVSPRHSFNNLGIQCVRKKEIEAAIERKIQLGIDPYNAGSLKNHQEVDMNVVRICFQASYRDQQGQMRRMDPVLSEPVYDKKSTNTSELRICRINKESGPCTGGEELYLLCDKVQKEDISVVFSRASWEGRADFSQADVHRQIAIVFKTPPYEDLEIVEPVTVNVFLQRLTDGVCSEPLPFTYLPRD
# T2 sequence 2: T1 sequence
# [8] = molecular target: C-Rel subunit;p50 subunit (Homo sapiens;Homo sapiens, UniProt Q04864;P19838 1-285;7-356)
# [9] = molecular target: T3, C-Rel subunit;p52 subunit (Homo sapiens;Homo sapiens, UniProt Q04864;Q00653 1-285;4-332)
# T3 sequence 1: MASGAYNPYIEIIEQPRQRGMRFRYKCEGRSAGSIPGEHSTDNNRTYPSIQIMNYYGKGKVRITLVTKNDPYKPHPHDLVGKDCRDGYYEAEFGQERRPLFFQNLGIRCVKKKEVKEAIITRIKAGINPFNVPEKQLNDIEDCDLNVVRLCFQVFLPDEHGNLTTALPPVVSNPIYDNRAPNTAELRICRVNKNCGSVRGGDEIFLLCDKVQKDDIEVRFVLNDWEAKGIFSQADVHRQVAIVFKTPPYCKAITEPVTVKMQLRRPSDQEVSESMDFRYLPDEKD
# T3 sequence 2: T1 sequence
# p50p50 homodimer, sequence (P19838 7-356): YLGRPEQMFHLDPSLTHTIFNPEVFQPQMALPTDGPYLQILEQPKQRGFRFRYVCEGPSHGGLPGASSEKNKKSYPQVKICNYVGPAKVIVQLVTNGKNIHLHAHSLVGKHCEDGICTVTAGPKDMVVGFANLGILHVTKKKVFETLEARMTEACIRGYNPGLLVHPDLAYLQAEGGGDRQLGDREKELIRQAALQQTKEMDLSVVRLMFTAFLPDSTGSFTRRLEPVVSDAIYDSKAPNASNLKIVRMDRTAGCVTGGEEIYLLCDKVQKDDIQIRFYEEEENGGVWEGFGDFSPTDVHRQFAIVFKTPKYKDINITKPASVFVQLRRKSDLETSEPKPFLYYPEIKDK
# RELA (p65) subunit of heterodimer;p50 subunit, sequence (Q04206 1-307, chain 1 of 2): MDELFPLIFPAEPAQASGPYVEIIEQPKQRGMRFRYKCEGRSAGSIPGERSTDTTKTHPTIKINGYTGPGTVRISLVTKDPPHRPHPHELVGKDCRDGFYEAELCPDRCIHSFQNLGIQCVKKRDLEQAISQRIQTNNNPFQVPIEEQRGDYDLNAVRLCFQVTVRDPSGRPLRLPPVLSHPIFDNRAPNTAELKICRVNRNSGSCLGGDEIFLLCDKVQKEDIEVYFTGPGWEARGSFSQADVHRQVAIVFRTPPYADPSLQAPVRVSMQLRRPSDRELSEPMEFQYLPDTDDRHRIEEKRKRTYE
# RELA (p65) subunit of heterodimer;p50 subunit, sequence (P19838 7-356, chain 2 of 2): as the sequence (P19838 7-356) above
# RELARELA (p65 homodimer), sequence (Q04206 1-307): as the sequence (Q04206 1-307, chain 1 of 2) above
Sequence,binding signal [1] [z-score],binding signal [2] [z-score],binding signal [3] [z-score],binding signal [4] [z-score],binding signal [5] [z-score],binding signal [6] [z-score],binding signal [7] [z-score],binding signal [8] [z-score],binding signal [9] [z-score]
CGGTACATCCC,0.722,0.342,1.69,0.384,0.93,0.529,0.811,0.0779,0.879
AAAATGATCCC,-0.603,-0.272,-0.265,-0.543,-0.453,-0.443,-0.704,-0.71,-0.512
AGGTGCACCCC,-0.368,0.235,0.492,0.0923,0.549,0.107,0.61,-0.0192,0.815
GGGTGGCCCCC,-0.733,0.527,0.796,0.639,0.996,0.399,0.74,0.773,0.833
AAAAATTCCCC,3.28,1.42,2.98,2.27,2.54,2.96,2.46,2.04,2.78
AGGTATTTCCC,2.88,0.816,2.74,1.5,2.11,1.27,1.85,1.43,2.34
GGGGATTCCCT,3.57,1.37,3.18,2.6,3.05,2.45,2.75,2.76,3.46
GGGGGGCCCCT,0.434,0.995,1.67,1.67,1.86,1.23,1.45,1.22,1.71
CGGGATGCCCC,1.39,0.572,2.24,1.51,1.6,1.24,1.28,0.949,1.61
GGAGACGCCCT,-0.954,-1.6,-0.72,-0.832,-0.77,-1.05,-0.933,-1.16,-0.641
CGGTAACTCCC,1.08,0.598,1.03,0.774,0.795,0.459,1.02,0.555,0.833
AAAAGAATCCC,0.306,0.444,0.44,0.389,0.575,0.356,0.317,0.495,0.359
AAATGTATCCT,-0.258,-1.3,-0.661,-0.932,-0.782,-0.907,-0.763,-1.32,-0.746
GAATTCGCCCT,0.00849,-0.928,-0.505,-0.461,-0.517,-0.698,-0.722,-0.531,-0.36
AGATGTTTCCC,1.63,0.332,0.359,0.89,0.674,0.348,0.51,1.05,0.783
CAGATAGCCCT,-0.575,-1.02,-0.544,-0.662,-0.763,-0.804,-0.675,-1.23,-0.828
CAGGGGTTCCT,-0.143,0.529,0.77,-0.0941,0.55,-0.0145,0.388,-0.324,0.485
CGAAAGATCCC,0.0219,-0.089,-0.151,-0.0254,-0.0507,0.0265,-0.282,-0.258,-0.147
AAGGGCGTCCT,-1.14,-1.28,-0.61,-1.06,-0.909,-0.994,-0.788,-1.25,-0.659
AAGAGGCCCCT,-0.777,0.359,-0.0334,-0.301,-0.248,0.196,0.191,-0.344,-0.287

Sequence,binding signal [1] [z-score],binding signal [2] [z-score],binding signal [3] [z-score],binding signal [4] [z-score],binding signal [5] [z-score],binding signal [6] [z-score],binding signal [7] [z-score],binding signal [8] [z-score],binding signal [9] [z-score]
CAAAGCCTCCC,-0.873,-0.992,-0.631,-0.874,-0.823,-0.859,-0.707,-1.19,-0.839
CAGATACTCCC,-0.1,-0.181,-0.309,-0.154,-0.498,-0.145,-0.637,-0.312,-0.374
CGGGAGATCCT,-0.093,0.247,0.164,-0.217,0.0606,0.132,0.152,-0.227,0.0327
AAGGGCCCCCT,-0.998,0.884,0.332,0.446,0.569,0.703,1.14,0.138,0.261
CAATTTATCCT,-0.0381,-0.676,-0.566,-0.744,-0.71,-0.801,-0.64,-1.1,-0.673
GGATACTTCCT,0.213,-1.36,-0.625,-0.647,-0.831,-1.14,-0.942,-1.04,-0.591
CGGATCTTCCT,0.45,-1.67,-0.691,-0.69,-0.836,-1.21,-0.889,-0.859,-0.666
AAAGATGTCCC,0.336,0.646,0.345,0.492,0.185,0.741,0.487,0.497,-0.0919
GAAAAGGCCCC,-0.413,0.523,0.108,0.289,0.416,0.151,0.246,-0.101,0.313
AAGTTCACCCC,-0.0981,0.184,0.0438,-0.0301,-0.0961,0.292,0.317,0.451,0.174
CAGGGATCCCC,0.967,0.94,0.898,1.56,1.23,1.11,1.1,1.1,1.31
CAGAATCTCCC,0.546,0.713,-0.063,0.636,0.291,0.641,0.396,0.223,0.378
GAAGTCTTCCC,0.246,-0.511,-0.37,-0.272,-0.339,-0.349,-0.537,0.175,-0.174
CAAAGGCTCCT,-0.998,-1.36,-0.784,-1.16,-1.16,-1.21,-1.07,-1.99,-1.13
AGAATTGCCCT,0.531,-0.747,-0.409,0.222,-0.0792,-0.516,-0.558,-0.0961,0.0532
CGGTAAACCCT,0.285,-0.188,0.217,-0.158,0.0419,-0.151,-0.0534,-0.122,0.186
GGGGACACCCC,0.873,0.656,2.83,1.56,2.26,1.68,2.1,1.26,2.35
GGATTGTTCCC,0.75,-0.265,-0.233,-0.0316,-0.0574,-0.257,-0.307,0.0336,0.152
CAATAAGTCCT,0.325,-1.39,-0.437,-0.836,-0.813,-0.817,-0.698,-0.578,-0.74
GAGTAAGCCCC,-0.458,0.604,0.178,0.392,0.155,0.171,0.116,0.263,0.236

Sequence,binding signal [1] [z-score],binding signal [2] [z-score],binding signal [3] [z-score],binding signal [4] [z-score],binding signal [5] [z-score],binding signal [6] [z-score],binding signal [7] [z-score],binding signal [8] [z-score],binding signal [9] [z-score]
CGGAGAGTCCT,1,-1.2,-0.591,-0.159,-0.629,-0.808,-0.743,-0.482,-0.448
AAAGTCGTCCT,-0.192,-1.25,-0.599,-1.25,-0.839,-0.89,-0.666,-1.18,-0.704
GGGAATCTCCT,2.57,0.441,1.08,0.896,0.912,0.367,0.827,0.987,1.35
GGAAACTCCCC,3.23,1.08,2.01,2.39,2.23,1.32,2.1,2.15,2.63
AGGGAGTTCCT,0.744,0.856,1.12,0.667,0.798,0.721,0.659,0.315,0.64
GAAAGAATCCT,-0.654,-1.19,-0.601,-1.12,-0.922,-0.95,-0.787,-1.22,-0.804
AGATTTATCCC,-0.076,-0.338,-0.0792,-0.321,-0.11,-0.291,-0.135,0.062,-0.0889
AGGGTTGCCCT,-0.236,-1.22,-0.523,-0.681,-0.727,-0.807,-0.774,-0.341,-0.29
AGGAAGCCCCC,0.317,1.14,1.3,1.61,1.31,1.03,1.07,1.09,1.7
GGGTTATCCCC,2.08,0.73,3.22,1.96,2.63,1.91,2.13,1.6,2.55
AAGAACACCCC,-0.22,0.317,0.0847,0.107,0.232,0.176,0.504,0.232,0.274
CAATGACCCCC,-0.602,0.342,0.0634,0.0857,0.113,0.27,0.286,-0.0621,-0.0557
CAAGTTCCCCT,0.677,1.46,2.18,1.97,1.77,2.27,2.14,1.56,1.84
GAAGAAATCCC,1.23,0.872,0.93,0.96,0.759,0.876,0.618,0.892,0.641
AAGGTTATCCC,-0.0178,-0.0329,0.0211,-0.139,-0.074,-0.236,-0.173,-0.0847,-0.165
AAAAGGATCCT,-0.683,-1.24,-0.703,-1.11,-1.09,-1.05,-0.866,-1.6,-0.998
CAAGACCTCCC,-0.906,-1.11,-0.577,-0.688,-0.796,-0.585,-0.626,-0.818,-0.713
AGAGAGATCCC,-0.281,-0.511,-0.367,-0.448,-0.506,-0.355,-0.569,-0.565,-0.502
GAAAAAACCCC,2.27,1.19,2.74,1.93,2.2,2.14,2.12,1.45,2.18
AGGTAAACCCC,1.17,0.722,2.16,1.25,1.68,0.79,1.51,0.88,2.02
